The results in this text go back to PubChem BioAssay (EPA / NIEHS).

Several values for one entry are separate records, joined by “and”; a condition that tells them apart may be missing. Equal values may be shown once. Records with an inconclusive call do not appear. Some structures have more than one record in an assay (separate samples or runs), and their calls can disagree. Activity calls are given as the source filed them. How the source made its calls: active means hit-call score of the fitted dose curve at least 0.9, where 1 is the maximum; inconclusive means response in the unintended direction; inactive means score below 0.9.

Usually AC50 stands for the concentration at which the activity in the assay is half-maximal.

Sequence of Estrogen receptor (Homo sapiens) + Estrogen receptor beta (Homo sapiens) (P03372 whole entry, looked up, the tested form may be a part): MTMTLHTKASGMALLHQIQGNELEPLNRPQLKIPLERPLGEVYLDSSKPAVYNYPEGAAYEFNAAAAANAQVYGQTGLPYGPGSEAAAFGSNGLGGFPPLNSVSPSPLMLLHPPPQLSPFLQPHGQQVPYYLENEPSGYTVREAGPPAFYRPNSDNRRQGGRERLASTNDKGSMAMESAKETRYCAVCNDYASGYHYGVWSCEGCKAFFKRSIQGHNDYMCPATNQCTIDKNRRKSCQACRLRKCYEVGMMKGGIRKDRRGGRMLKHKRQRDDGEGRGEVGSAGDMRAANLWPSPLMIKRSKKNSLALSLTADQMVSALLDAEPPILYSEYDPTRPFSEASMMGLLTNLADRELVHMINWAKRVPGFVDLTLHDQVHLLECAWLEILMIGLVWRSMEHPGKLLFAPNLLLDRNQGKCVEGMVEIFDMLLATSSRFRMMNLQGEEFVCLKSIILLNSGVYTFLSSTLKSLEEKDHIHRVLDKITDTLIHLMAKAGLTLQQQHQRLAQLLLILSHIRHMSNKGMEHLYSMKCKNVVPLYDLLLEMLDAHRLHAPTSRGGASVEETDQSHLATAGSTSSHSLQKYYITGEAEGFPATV
Sequence of Estrogen receptor (Homo sapiens) + Estrogen receptor beta (Homo sapiens) (Q92731 whole entry, looked up, the tested form may be a part): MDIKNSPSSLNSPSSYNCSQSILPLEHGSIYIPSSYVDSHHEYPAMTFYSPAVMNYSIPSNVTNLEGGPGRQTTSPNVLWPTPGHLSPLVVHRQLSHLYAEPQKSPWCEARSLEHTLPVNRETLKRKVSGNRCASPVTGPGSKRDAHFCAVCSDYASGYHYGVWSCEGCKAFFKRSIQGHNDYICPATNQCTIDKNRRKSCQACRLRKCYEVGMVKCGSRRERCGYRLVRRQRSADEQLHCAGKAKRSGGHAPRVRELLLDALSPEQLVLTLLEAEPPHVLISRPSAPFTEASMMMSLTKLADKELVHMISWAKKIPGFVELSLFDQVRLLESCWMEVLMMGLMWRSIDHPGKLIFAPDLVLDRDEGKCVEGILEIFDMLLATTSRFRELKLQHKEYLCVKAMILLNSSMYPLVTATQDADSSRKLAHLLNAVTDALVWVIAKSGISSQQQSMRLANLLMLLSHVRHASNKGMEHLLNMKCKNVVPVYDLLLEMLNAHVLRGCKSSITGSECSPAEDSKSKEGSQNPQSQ

For the assay, the target named is Estrogen receptor (Homo sapiens) + Estrogen receptor beta (Homo sapiens) (UniProt P03372+Q92731). Description: OT_ER_ERaERb_1440: Odyssey Thera (OT) 24-hour HEK293T Protein-Complementation Assay for Estrogen Receptor-alpha/-beta Homodimer (AID 2283356).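 Further: hits raise reporter fluorescence and both agonists and antagonists give an increase.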 The method, then:
OT_ER_ERaERb_1440 is a cell-based assay that uses HEK293T, a human kidney cell line, with measurements taken at 24 hours after chemical dosing in a 384-well plate.OT_ER_ERaERb_1440 is one of one assay component(s) measured or calculated from the OT_ER_ERaERb_1440 assay. It is designed to make measurements of protein fragment complementation, a form of binding reporter, as detected with fluorescence intensity signals by Protein-fragment Complementation technology.Data from the assay component OT_ER_ERaERb_1440 was analyzed into 1 assay endpoint. This assay endpoint, OT_ER_ERaERb_1440, was analyzed in the positive analysis fitting direction relative to DMSO as the negative control and baseline of activity. Using a type of binding reporter, measures of receptor for gain-of-signal activity can be used to understand the binding at the pathway-level as they relate to the gene ESR1 and ESR2. Furthermore, this assay endpoint can be referred to as a primary readout, because the performed assay has only produced 1 assay endpoint. To generalize the intended target to other relatable targets, this assay endpoint is annotated to the nuclear receptor intended target family, where the subfamily is steroidal.
Protein-fragment complementation assay, or PCA, is a method for the identification and quantification of protein-protein interactions. In the PCA, the proteins of interest ("bait" and "prey") are each covalently linked to fragments of a third protein (e.g. DHFR, which acts as a "reporter"). Interaction between the bait and the prey proteins brings the fragments of the reporter protein in close proximity to allow them to form a functional reporter protein whose activity can be measured. The OT ER alpha / ER beta assay is a heterodimer PCA of the ligand binding domain (LBD) of ER alpha (amino acids 310-547) and human ER beta (amino acids 263-489) stably expressed in HEK293T cells. […] Fluorescent signal in the basal state of the assay is very low and is primarily punctuate and cytoplasmic. Modulation of this assay is quantified as an increase in mean fluorescence intensity in the nucleus (for agonists) or in the nucleus and cytoplasm (antagonists) relative to vehicle controls, and can be quantified on a high content imaging device or a laser scanning cytometer. The latter instrument is favored for this assay because of the rapid mode of data acquisition, the ability to acquire data from the entire cell population in a well (as opposed to a fraction of the well on the high content devices) and the larger dynamic range typically achieved with this instrument. To assess sensitivity of the ER alpha/ER beta LBD assay to ligand, cells were treated with the ER agonist 17- beta-estradiol (E2) in 10-point concentration- response format for 24 hours and monitored response on a laser scanning plate cytometer (Acumen eX3; TTP Lab Tech).
Regarding `OC1CCC(C2CCCCC2)CC1` (stereo not given), the outcome was inactive; the concentration at half-maximal activity (AC50) was 60.7 µM (active) and 64.1 µM (active) and 59.4 µM (active).
On to `c1ccc2c(c1)Cc1ccccc1-2`, for which the result was inactive.
The same measure, in the same setting: as for `CN(C)C=O`, the entry is “inactive”.
Turning to `C[C@@H]1C[C@H]2[C@@H]3CCC4=CC(=O)C=C[C@]4(C)[C@@]3(F)[C@@H](O)C[C@]2(C)[C@@]1(O)C(=O)COP(=O)(O)O`, the outcome was inactive.
Still for that read-out and setting: to `CC(=O)CC(C)(C)O` belongs “inactive”.
Regarding `Oc1cc2ccccc2c2ccccc12`, the outcome was inactive.
For the compound `CCCOC(=O)c1ccc(O)cc1`, the AC50 is 15.5 µM (active).
On the same count and under the same terms, to `CC[C@H](c1ccc(O)cc1)[C@@H](CC)c1ccc(O)cc1` belongs 100 nM (active) [middle of 5 runs].
Same read-out and setting: to `Oc1cccc(O)c1` belongs 32.1 µM (active).
For `CCCCCCCCCCCCc1ccccc1S(=O)(=O)O`, the result was inactive.
The same measure, in the same setting: as for `Nc1cccc2c(N)cccc12`, the entry is “inactive”.
Same read-out and setting: to `Cc1oc(-c2ccccc2)nc1CCOc1ccc(C[C@H](Nc2ccccc2C(=O)c2ccccc2)C(=O)O)cc1` belongs “inactive”.
Still for that read-out and setting: as for `CCCCCCC(=O)O`, the entry is “inactive”; as for `Cc1cc(CCN2CCN(c3nsc4ccccc34)CC2)cc2c1NC(=O)CC2(C)C`, “inactive”.
Consider `CCCCC(CC)COC(=O)CCCCC(=O)OCc1ccccc1` (stereo not given), for which the outcome was inactive.
Still for that read-out and setting: to `OCCC(F)(F)C(F)(F)C(F)(F)C(F)(F)C(F)(F)C(F)(F)F` belongs “inactive”; to `OCCC(F)(F)C(F)(F)C(F)(F)C(F)(F)C(F)(F)C(F)(F)C(F)(F)C(F)(F)F`, “inactive”.
The same measure, in the same setting: as for `CC(C)(C)CC(C)(C)c1ccc(O)c(-n2nc3ccccc3n2)c1`, the entry is “inactive”.
In the case of `NC(=O)N1C(=O)C(C(=O)c2cc(Cl)cs2)c2cc(F)c(Cl)cc21` (stereo not given), the result was inactive.
The same measure, in the same setting: to `CN1CCC[C@H]1c1cccnc1` belongs “inactive”; to `CCCCC(CC)COC(=O)CCCCC(=O)OCC(CC)CCCC` (stereo not given), “inactive”; to `CCCCCCCCCCCCCCCS(=O)(=O)Oc1ccccc1`, “inactive”.
Consider `CCCCCCCC(=O)O`, for which the AC50 is 17.1 µM (active).
For `CCc1ccc(CCOc2ccc(CC3SC(=O)NC3=O)cc2)nc1` (stereo not given), the outcome was inactive.
Turning to `O=C1OC2(c3ccccc31)c1cc(Br)c(O)c(Br)c1Oc1c2cc(Br)c(O)c1Br`, the AC50 was 53.7 µM (active).
Consider `C#C[C@]1(O)CC[C@H]2[C@@H]3CCC4=CC(=O)CC[C@@H]4[C@H]3CC[C@@]21C`, for which the result was inactive.
The same measure, in the same setting: as for `CCc1nn(C2CCCCC2)c2cc(C3(C#N)CCC(C(=O)O)CC3)ccc12` (stereo not given), the entry is “inactive”; as for `O=C(O)Cc1cc(I)c(Oc2cc(I)c(O)c(I)c2)c(I)c1`, “inactive”.
`CC(C)(C)c1cc(C(C)(C)C)c(O)c(C(C)(C)C)c1`: the AC50 is 73.3 µM (active).
Still for that read-out and setting: as for `NC(=O)N(O)[C@@H]1C=C[C@H](Oc2cccc(Oc3ccc(F)cc3)c2)C1`, the figure is 34.8 µM (active).
For `CC[C@H](C)[C@@H](C(=O)O)n1sc2ccccc2c1=O`, the result was inactive.
The same measure, in the same setting: to `CCCCCCCCCCCCN1CCCC1=O` belongs “inactive”; to `N#C[C@@H]1CC(F)(F)CN1C(=O)CNC1CC2CCC(C1)N2c1ncccn1` (stereo not given in full), “inactive”.
Still for that read-out and setting: to `CCCCCCCCOC(=O)CCCCCCCCC(=O)OCCCCCCCC` belongs “inactive”.
Same read-out and setting: as for `COc1ccc([N+](=O)[O-])cc1N`, the entry is “inactive”; as for `COCC(C)OCC(C)O` (stereo not given), “inactive”.
Take `CCCCCCCCC(=O)O`: the outcome was inactive.
The same measure, in the same setting: as for `CC(C)(C)c1ccc(O)c(C(C)(C)C)c1`, the entry is “inactive”.
On the same count and under the same terms, to `C=C(C)C(=O)OCCC(F)(F)C(F)(F)C(F)(F)C(F)(F)C(F)(F)C(F)(F)F` belongs “inactive”.
